# ± gives the standard deviation.
# Assays:
# Test in all cases: peptide microarray binding signal (635 nm), min-max normalized on array (fraction of array maximum); higher = stronger binding
# Details in all cases: peptide region: H3 1-13
# [1] = molecular target: T1, HaloTag-ATRX ADD domain (163-292)
# T1 chain: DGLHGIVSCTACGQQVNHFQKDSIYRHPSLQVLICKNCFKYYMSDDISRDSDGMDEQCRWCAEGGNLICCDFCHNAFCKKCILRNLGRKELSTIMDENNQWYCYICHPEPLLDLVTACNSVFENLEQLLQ
# Protocol: (§1)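 Histone 13-mer peptides were synthesized as cellulose conjugates with a C-terminal 20-atom PEG linker and printed in triplicate on nitrocellulose. The sequence given is the unmodified backbone; PTMs (Kme1/2/3, Kac, Sph/Tph, Rme/Rme2a/Rme2s, Rcit) are listed in the label and the 'peptide modifications' condition. Slides were probed at 4 °C for 1 h with biotin-labelled (HQ)5-HaloTag reader fusions (ATRX-ADD, ING2-PHD) then streptavidin-Alexa647, or with rabbit histone antibodies then anti-rabbit Alexa647. The mean 635 nm signal of the triplicate spots was scaled 0-1 between the lowest and highest values on each array.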
# [2] = molecular target: HaloTag-ING2 PHD (mouse Ing2 200-280)
# Protocol: as §1
# [3] = molecular target: anti-H3K4me3 antibody ab8580
# Protocol: as §1
# [4] = molecular target: anti-H3K9me3 antibody ab8898
# Protocol: as §1
# [5] = peptide modifications: H3R2me2a H3T3ph, binder concentration: 1:2,000 dilution
# [6] = peptide modifications: H3R2me2a H3T3ph, binder concentration: 1:10,000 dilution
# [7] = peptide modifications: H3R2me2s H3K4ac, binder concentration: 1:2,000 dilution
# [8] = peptide modifications: H3R2me2s H3K4ac, binder concentration: 1:10,000 dilution
# [9] = peptide modifications: H3R8cit H3K9me1, binder concentration: 1:2,000 dilution
# [10] = peptide modifications: H3R8cit H3K9me1, binder concentration: 1:10,000 dilution
# [11] = peptide modifications: H3R8cit H3K9me2, binder concentration: 1:2,000 dilution
# [12] = peptide modifications: H3R8cit H3K9me2, binder concentration: 1:10,000 dilution
# [13] = peptide modifications: H3R8cit H3K9ac, binder concentration: 1:2,000 dilution
# [14] = peptide modifications: H3R8cit H3K9ac, binder concentration: 1:10,000 dilution
# [15] = peptide modifications: H3R2me2a H3K9me3, binder concentration: 1:2,000 dilution
# [16] = peptide modifications: H3R2me2a H3K9me3, binder concentration: 1:10,000 dilution
# [17] = peptide modifications: H3R2me2s H3K9me3, binder concentration: 1:2,000 dilution
# [18] = peptide modifications: H3R2me2s H3K9me3, binder concentration: 1:10,000 dilution
# [19] = peptide modifications: H3R2me2s, binder concentration: 1:2,000 dilution
# [20] = peptide modifications: H3R2me2s, binder concentration: 1:10,000 dilution
# [21] = peptide modifications: H3R2me2s H3K9me1, binder concentration: 1:2,000 dilution
# [22] = peptide modifications: H3R2me2s H3K9me1, binder concentration: 1:10,000 dilution
# [23] = peptide modifications: H3R2me2a H3K9me1, binder concentration: 1:2,000 dilution
# [24] = peptide modifications: H3R2me2a H3K9me1, binder concentration: 1:10,000 dilution
binder,measurement,setting,value
ARTKQTARKSTGG [H3 1-13 A Rme2a Tph K Q T A R K S T G G],peptide microarray binding signal,"[1]; peptide modifications: H3R2me2a H3T3ph, binder concentration: 50 nM",0.00567 ± 0.00034
same,peptide microarray binding signal,"[1]; peptide modifications: H3R2me2a H3T3ph, binder concentration: 500 nM",0.0135 ± 0.00068
same,peptide microarray binding signal,"[2]; peptide modifications: H3R2me2a H3T3ph, binder concentration: 10 nM",0.00501 ± 0.00013
same,peptide microarray binding signal,"[2]; peptide modifications: H3R2me2a H3T3ph, binder concentration: 100 nM",0.00737 ± 0.00044
same,peptide microarray binding signal,[3]; [5],0.00262 ± 0.00056
same,peptide microarray binding signal,[3]; [6],0.00434 ± 0.00077
same,peptide microarray binding signal,[4]; [5],0.000755 ± 0.00011
same,peptide microarray binding signal,[4]; [6],0.000577 ± 6.2e-06
ARTKQTARKSTGG [H3 1-13 A Rme2s T Kac Q T A R K S T G G],peptide microarray binding signal,"[1]; peptide modifications: H3R2me2s H3K4ac, binder concentration: 50 nM",0.0137 ± 0.00038
same,peptide microarray binding signal,"[1]; peptide modifications: H3R2me2s H3K4ac, binder concentration: 500 nM",0.046 ± 0.0095
same,peptide microarray binding signal,"[2]; peptide modifications: H3R2me2s H3K4ac, binder concentration: 10 nM",0.0299 ± 0.0078
same,peptide microarray binding signal,"[2]; peptide modifications: H3R2me2s H3K4ac, binder concentration: 100 nM",0.0957 ± 0.0077
same,peptide microarray binding signal,[3]; [7],0.00993 ± 0.0029
same,peptide microarray binding signal,[3]; [8],0.00651 ± 0.00097
same,peptide microarray binding signal,[4]; [7],0.0137 ± 0.0005
same,peptide microarray binding signal,[4]; [8],0.00617 ± 0.00064
ARTKQTARKSTGG [H3 1-13 A R T K Q T A Rcit Kme S T G G],peptide microarray binding signal,"[1]; peptide modifications: H3R8cit H3K9me1, binder concentration: 50 nM",0.0302 ± 0.0019
same,peptide microarray binding signal,"[1]; peptide modifications: H3R8cit H3K9me1, binder concentration: 500 nM",0.0745 ± 0.02
same,peptide microarray binding signal,"[2]; peptide modifications: H3R8cit H3K9me1, binder concentration: 10 nM",0.0223 ± 0.002
same,peptide microarray binding signal,"[2]; peptide modifications: H3R8cit H3K9me1, binder concentration: 100 nM",0.0394 ± 0.013
same,peptide microarray binding signal,[3]; [9],0.00313 ± 0.00015
same,peptide microarray binding signal,[3]; [10],0.00217 ± 9.9e-05
same,peptide microarray binding signal,[4]; [9],0.00225 ± 0.00023
same,peptide microarray binding signal,[4]; [10],0.00185 ± 5.2e-05
ARTKQTARKSTGG [H3 1-13 A R T K Q T A Rcit Kme2 S T G G],peptide microarray binding signal,"[1]; peptide modifications: H3R8cit H3K9me2, binder concentration: 50 nM",0.0517 ± 0.0042
same,peptide microarray binding signal,"[1]; peptide modifications: H3R8cit H3K9me2, binder concentration: 500 nM",0.0992 ± 0.0018
same,peptide microarray binding signal,"[2]; peptide modifications: H3R8cit H3K9me2, binder concentration: 10 nM",0.0235 ± 0.0016
same,peptide microarray binding signal,"[2]; peptide modifications: H3R8cit H3K9me2, binder concentration: 100 nM",0.0428 ± 0.011
same,peptide microarray binding signal,[3]; [11],0.00302 ± 0.00049
same,peptide microarray binding signal,[3]; [12],0.00177 ± 5e-05
same,peptide microarray binding signal,[4]; [11],0.00248 ± 0.00035
same,peptide microarray binding signal,[4]; [12],0.00277 ± 8.7e-05
ARTKQTARKSTGG [H3 1-13 A R T K Q T A Rcit Kac S T G G],peptide microarray binding signal,"[1]; peptide modifications: H3R8cit H3K9ac, binder concentration: 50 nM",0.00718 ± 9.2e-05
same,peptide microarray binding signal,"[1]; peptide modifications: H3R8cit H3K9ac, binder concentration: 500 nM",0.0143 ± 0.00071
same,peptide microarray binding signal,"[2]; peptide modifications: H3R8cit H3K9ac, binder concentration: 10 nM",0.0183 ± 0.0039
same,peptide microarray binding signal,"[2]; peptide modifications: H3R8cit H3K9ac, binder concentration: 100 nM",0.031 ± 0.01
same,peptide microarray binding signal,[3]; [13],0.0013 ± 3.1e-05
same,peptide microarray binding signal,[3]; [14],0.002 ± 0.0002
same,peptide microarray binding signal,[4]; [13],0.00239 ± 0.00033
same,peptide microarray binding signal,[4]; [14],0.00208 ± 0.00016
ARTKQTARKSTGG [H3 1-13 A Rme2a T K Q T A R Kme3 S T G G],peptide microarray binding signal,"[1]; peptide modifications: H3R2me2a H3K9me3, binder concentration: 50 nM",0.553 ± 0.21
same,peptide microarray binding signal,"[1]; peptide modifications: H3R2me2a H3K9me3, binder concentration: 500 nM",0.325 ± 0.0057
same,peptide microarray binding signal,"[2]; peptide modifications: H3R2me2a H3K9me3, binder concentration: 10 nM",0.0188 ± 0.00063
same,peptide microarray binding signal,"[2]; peptide modifications: H3R2me2a H3K9me3, binder concentration: 100 nM",0.0327 ± 0.0029
same,peptide microarray binding signal,[3]; [15],0.0294 ± 0.003
same,peptide microarray binding signal,[3]; [16],0.0254 ± 0.0048
same,peptide microarray binding signal,[4]; [15],0.328 ± 0.013
same,peptide microarray binding signal,[4]; [16],0.254 ± 0.069
ARTKQTARKSTGG [H3 1-13 A Rme2s T K Q T A R Kme3 S T G G],peptide microarray binding signal,"[1]; peptide modifications: H3R2me2s H3K9me3, binder concentration: 50 nM",0.172 ± 0.02
same,peptide microarray binding signal,"[1]; peptide modifications: H3R2me2s H3K9me3, binder concentration: 500 nM",0.303 ± 0.03
same,peptide microarray binding signal,"[2]; peptide modifications: H3R2me2s H3K9me3, binder concentration: 10 nM",0.0377 ± 0.0039
same,peptide microarray binding signal,"[2]; peptide modifications: H3R2me2s H3K9me3, binder concentration: 100 nM",0.0559 ± 0.0018
same,peptide microarray binding signal,[3]; [17],0.211 ± 0.015
same,peptide microarray binding signal,[3]; [18],0.14 ± 0.0028
same,peptide microarray binding signal,[4]; [17],0.81 ± 0.03
same,peptide microarray binding signal,[4]; [18],0.561 ± 0.017
ARTKQTARKSTGG [H3 1-13 A Rme2s T K Q T A R K S T G G],peptide microarray binding signal,"[1]; peptide modifications: H3R2me2s, binder concentration: 50 nM",0.00815 ± 0.00015
same,peptide microarray binding signal,"[1]; peptide modifications: H3R2me2s, binder concentration: 500 nM",0.0158 ± 0.0003
same,peptide microarray binding signal,"[2]; peptide modifications: H3R2me2s, binder concentration: 10 nM",0.00424 ± 0.00023
same,peptide microarray binding signal,"[2]; peptide modifications: H3R2me2s, binder concentration: 100 nM",0.0168 ± 0.003
same,peptide microarray binding signal,[3]; [19],0.00153 ± 0.0002
same,peptide microarray binding signal,[3]; [20],0.000799 ± 8.3e-06
same,peptide microarray binding signal,[4]; [19],0.00178 ± 0.00012
same,peptide microarray binding signal,[4]; [20],0.00075 ± 1.6e-05
ARTKQTARKSTGG [H3 1-13 A Rme2s T K Q T A R Kme S T G G],peptide microarray binding signal,"[1]; peptide modifications: H3R2me2s H3K9me1, binder concentration: 50 nM",0.0197 ± 0.00077
same,peptide microarray binding signal,"[1]; peptide modifications: H3R2me2s H3K9me1, binder concentration: 500 nM",0.03 ± 0.0016
same,peptide microarray binding signal,"[2]; peptide modifications: H3R2me2s H3K9me1, binder concentration: 10 nM",0.0236 ± 0.0023
same,peptide microarray binding signal,"[2]; peptide modifications: H3R2me2s H3K9me1, binder concentration: 100 nM",0.0288 ± 0.00047
same,peptide microarray binding signal,[3]; [21],0.0193 ± 0.003
same,peptide microarray binding signal,[3]; [22],0.0216 ± 0.0013
same,peptide microarray binding signal,[4]; [21],0.0154 ± 0.00086
same,peptide microarray binding signal,[4]; [22],0.0152 ± 0.0011
ARTKQTARKSTGG [H3 1-13 A Rme2a T K Q T A R Kme S T G G],peptide microarray binding signal,"[1]; peptide modifications: H3R2me2a H3K9me1, binder concentration: 50 nM",0.0646 ± 0.0083
same,peptide microarray binding signal,"[1]; peptide modifications: H3R2me2a H3K9me1, binder concentration: 500 nM",0.138 ± 0.008
same,peptide microarray binding signal,"[2]; peptide modifications: H3R2me2a H3K9me1, binder concentration: 10 nM",0.0387 ± 0.0036
same,peptide microarray binding signal,"[2]; peptide modifications: H3R2me2a H3K9me1, binder concentration: 100 nM",0.0709 ± 0.014
same,peptide microarray binding signal,[3]; [23],0.0175 ± 0.0013
same,peptide microarray binding signal,[3]; [24],0.0118 ± 0.0015
same,peptide microarray binding signal,[4]; [23],0.00838 ± 0.0011
same,peptide microarray binding signal,[4]; [24],0.00675 ± 0.00044

# Reference: the supplement of paper PMC4022240
